# From PubChem BioAssay AID651605 (National Center for Advancing Translational Sciences (NCATS), 2012)
# “And” between values parts separate entries of the source, which are not always exact repeats. Identical values can stand only once. Inconclusive results are not listed. The source made the active and inactive calls. Calls follow the shape of the dose curve; as a rule, active = well fitted inhibition curve with a large enough effect; inconclusive = small, poorly fitted or top-dose-only effect; inactive = flat fitted curve, though single readings scatter.
# Molecular target: Ubiquitin carboxyl-terminal hydrolase 1 (Homo sapiens) (UniProt O94782)
# Test: Inhibitors of USP1/UAF1: SAR in Primary Assay
# Conditions: Recombinant USP1/UAF1, Ub-Rhodamine cleavage fluorescence; series mostly up to 57.1 µM
# Excerpt: Deubiquitinating enzymes (DUBs) are a class of enzymes that can cleave isopeptide bond formed between the C-terminal carboxylate of ubiquitin and a lysine side-chain amino group on the target protein. Among them, ubiquitin specific proteases (USPs) constitute the largest DUB family. Human USPs are emerging as promising targets for pharmacological intervention because of their connection to a number of human diseases, including prostate, colon and breast cancer (1, 2), pediatric acute lymphoblastic leukemia (3), and familial cylindromatosis (4). The advantage of inhibiting USPs lies in the potential specificity of therapeutic intervention that can lead to better efficacy and reduce nonspecific side effects. In a collaboration between the University of Delaware and the NIH Chemical Genomics Center, a high-throughput screen assay was developed to screen for USP1/UAF1 inhibitors (5). This assay was used to test the analogs that were synthesized based on SAR around the original hit. NIH Chemical Genomics Center [NCGC] NIH Molecular Libraries Probe Centers Network [MLPCN] MLPCN Grant: DA030552-01 Assay Submitter (PI): Zhihao Zhuang, University of Delaware 1. Priolo, C., et al. (2006) The isopeptidase USP2a protects human prostate cancer from apoptosis. Cancer Res 66, 8625-8632 2. Popov, N., et al. (2007) The ubiquitin-specific protease USP28 is required for MYC stability. Nat Cell Biol 9, 765-774 3. De Pitta, C., et al. (2005) A leukemia-enriched cDNA microarray platform identifies new transcripts with relevance to the biology of pediatric acute lymphoblastic leukemia. Haematologica 90, 890-898 4. Kovalenko, A., et al. (2003) The tumour suppressor CYLD negatively regulates NF-kappaB signalling by deubiquitination. Nature 424, 801-805 5. Chen, J., et al. (2011) Selective and cell-active inhibitors of the USP1/ UAF1 deubiquitinase complex reverse cisplatin resistance in non-small cell lung cancer cells. Chem Bio 18(11):1390-400.
# 3 microliters of reagents (buffer in columns 3 and 4 as negative control and 1nM USP1/UAF1 complex in columns 1, 2, and 5-48) are dispensed into Greiner black solid bottom 1536-well assay plates. Compounds are then transferred via Kalypsys pin tool equipped with 1536-pin array (10nl slotted pins, V&P Scientific, San Diego, CA). Following an incubation step of 15 min at room temperature, 1ul of Ub-Rho substrate (150nM final concentration) is added to initiate the reaction. The plates are immediately centrifuged at 1000 rpm for 15 seconds, and subsequently transferred to a ViewLux high-throughput CCD imager (PerkinElmer) wherein kinetic measurements of fluorescence are acquired using 480 nm excitation/540 nm emission filter set (6 reads every 60 seconds, see Table 1). All reagents are diluted in an assay buffer consisting of 50mM HEPES (pH 7.8), 0.5mM EDTA, 0.1 mg/ml BSA, 1mM TCEP, and 0.01% Tween-20.
# Chain of Ubiquitin carboxyl-terminal hydrolase 1 (Homo sapiens) (O94782 whole entry, looked up): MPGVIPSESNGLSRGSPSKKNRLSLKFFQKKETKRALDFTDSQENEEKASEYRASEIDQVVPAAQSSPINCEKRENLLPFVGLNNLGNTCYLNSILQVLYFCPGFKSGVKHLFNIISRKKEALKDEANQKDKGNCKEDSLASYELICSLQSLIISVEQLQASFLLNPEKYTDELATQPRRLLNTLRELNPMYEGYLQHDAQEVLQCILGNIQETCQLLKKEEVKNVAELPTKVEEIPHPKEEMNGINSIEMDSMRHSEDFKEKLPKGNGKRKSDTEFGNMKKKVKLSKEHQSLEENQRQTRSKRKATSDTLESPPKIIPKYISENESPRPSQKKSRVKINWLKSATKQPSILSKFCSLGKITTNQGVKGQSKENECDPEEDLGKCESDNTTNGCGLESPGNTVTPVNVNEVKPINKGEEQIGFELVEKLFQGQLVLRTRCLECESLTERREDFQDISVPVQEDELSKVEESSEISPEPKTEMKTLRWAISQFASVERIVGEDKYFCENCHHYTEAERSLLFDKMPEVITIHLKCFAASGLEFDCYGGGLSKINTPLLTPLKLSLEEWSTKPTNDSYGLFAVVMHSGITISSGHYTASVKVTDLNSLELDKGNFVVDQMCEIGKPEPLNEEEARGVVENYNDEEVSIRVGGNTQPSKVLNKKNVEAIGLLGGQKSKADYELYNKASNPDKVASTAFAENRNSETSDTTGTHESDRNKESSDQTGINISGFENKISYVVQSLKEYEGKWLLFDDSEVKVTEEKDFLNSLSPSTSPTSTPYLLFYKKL
row,SMILES,Potency
1,Cc1cnc(-c2ccccc2C(C)C)nc1NCc1ccc(C#N)cc1,482 nM (active)
2,CC(Nc1nc(-c2ccccc2C(F)(F)F)nc2ccccc12)c1ccc(-c2ccccc2)cc1 (stereo unspecified),4820 nM (active)
3,Cc1cnc(-c2ccccc2C(C)C)nc1NCc1ccc(-c2cccnc2)cc1,68.1 nM (active)
4,N#Cc1cccc(-c2ccc(CNc3nc(-c4ccccc4C(F)(F)F)nc4ccccc34)cc2)c1,2710 nM (active)
5,CC(C)c1ccccc1-c1ncc(F)c(NCc2ccc(-n3ccnn3)cc2)n1,17.1 nM (active)
6,CC(=O)c1ccccc1-c1ncc(C)c(NCc2ccc(-c3cccnc3)cc2)n1,7640 nM (active)
7,Cc1cnc(-c2ccccc2OC(C)C)nc1NCc1ccc(-n2ccnn2)cc1,429 nM (active)
8,FC(F)(F)c1cc(-c2ccc(CNc3nc(-c4ccccc4C(F)(F)F)nc4ccsc34)cc2)ccn1,3410 nM (active)
9,Fc1cnc(-c2ccccc2C(F)F)nc1NCc1ccc(-c2cccnc2)cc1,1210 nM (active)
10,COc1ccccc1-c1ncc(C)c(NCc2ccc(-c3cccnc3)cc2)n1,764 nM (active)
11,FC(F)(F)c1ccc(-c2ccc(CNc3nc(-c4ccccc4C(F)(F)F)nc4ccccc34)cc2)cn1,4290 nM (active)
12,CN(Cc1ccc(-c2ccccc2)cc1)c1nc(-c2ccccc2C(F)(F)F)nc2ccccc12,4290 nM (active)
13,CC(C)c1ccccc1-c1nc2c(c(NCc3ccc(-c4cccnc4)cc3)n1)CCC2,136 nM (active)
14,FC(F)(F)c1ccccc1-c1nc(NCC2CCN(c3cccnc3)CC2)c2ccccc2n1,607 nM (active)
15,Cc1cnc(-c2ccccc2C(C)(C)C)nc1NCc1ccc(-n2ccnn2)cc1,136 nM (active)
16,CC(C)c1ccccc1-c1nc(NCc2ccc(-c3cccnc3)cc2)c2sccc2n1,121 nM (active)

row,SMILES,Potency
1,CC(C)c1ccccc1-c1ncc(N)c(NCc2ccc(-c3cccnc3)cc2)n1,271 nM (active)
2,FC(F)(F)c1ccccc1-c1nc(NCC#Cc2cccnc2)c2ccccc2n1,4.82 µM (active) and 7.64 µM (active)
3,COc1cnc(-c2ccccc2C(C)C)nc1NCc1ccc(-c2cccnc2)cc1,42.9 nM (active)
4,Cc1cnc(-c2ccccc2C(C)C)nc1NCC1CCN(C2COC2)CC1,15200 nM (active)
5,Cc1cnc(-c2ccccc2C(C)C)nc1NCc1ccc(C2CCCNC2)cc1 (stereo unspecified),7640 nM (active)
6,Cc1cnc(-c2ccccc2CO)nc1NCc1ccc(-c2cccnc2)cc1,8570 nM (active)
7,Cc1cnc(-c2ccccc2C2COC2)nc1NCC1CCN(c2cccnc2)CC1,inactive
8,Cc1cnc(-c2ccccc2N(C)C)nc1NCc1ccc(-c2cccnc2)cc1,429 nM (active)
9,FC(F)(F)c1cccc(-c2nc(NCc3ccc(-c4ccnc(C(F)(F)F)c4)cc3)c3ccccc3n2)c1,inactive
10,CC(C)c1ccccc1-c1nc2c(c(NCc3ccc(-c4cccnc4)cc3)n1)CCNC2,482 nM (active)
11,Cc1cnc(-c2ccccc2C(C)C)nc1NCC1CCN(c2cnccn2)CC1,121 nM (active)
12,Cc1cnc(-c2ccccc2C(C)C)nc1NCc1ccc(-c2cccc(S(N)(=O)=O)c2)cc1,215 nM (active)
13,Cc1cnc(-c2ccccc2C2CC2)nc1NCc1ccc(-c2cccnc2)cc1,341 nM (active)
14,FC(F)(F)c1ccccc1-c1nc(NCc2ccc(N3CCOCC3)cc2)c2ccccc2n1,7640 nM (active)
15,Fc1ccccc1-c1nc(NCc2ccc(-c3cccnc3)cc2)c2ccccc2n1,3410 nM (active)
